Hits are enriched below; roughly 3% of the tested compounds scored in any of these assays.
p53null 39C tox = selectivity test: cytotoxicity in p53 null cells, nonpermissive temperature; Potency, µM (highest dose often 46.1 µM), for inactives: at the highest dose activity, negative = cell killing, most hits filed as cytotoxic; actives 0.97% (n = 55,000); H1299 p53-null (neo) cells, 39C, ATPlite viability, 24 h;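 note: 0% = DMSO only and -100% = full killing by 100 µM tamoxifen; nearly all actives have a fitted effect of over 50% in size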
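ATP-luminescence viability readout (ATPlite, 20 min RT) after 24 hr compound treatment at 39C of H1299-neo or H1299-p53A138V cells; titration up to 46 uM; normalized to DMSO and 100 uM tamoxifen; Hill-fit AC50.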
S16 viability = cytotoxicity in S16 Pmp22-F2sN Schwann cells; S16 Pmp22-F2sN Schwann cells viability, CellTiter-Glo, 24 h; Potency, µM (highest dose often 57.5 µM), inactives show at the top dose activity change, negative = cytotoxicity, hits mostly cytotoxic; actives 0.48% (n = 43,000); AID 1508642; note: nearly all actives have a fitted effect of over 65% in size
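S16 Pmp22-F2sN Schwann cells (500-1,000/well) in phenol-red-free DMEM with 10% FBS received 23 nL compound by pin tool for 24 h at 37 °C. Viability was then read as CellTiter-Glo luminescence after 15 min at room temperature.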
mTORC1 inh = inhibitors of mTORC1 signaling in Tsc2-/- p53-/- MEF cells | actives 0.78% (n = 44,000) | AID 493208 | Potency, µM (top dose mostly 38.3 µM), inactives show at the top dose activity change, negative = inhibition, most hits filed as inhibitors | Tsc2-/- p53-/- MEF, phospho-rpS6 immunofluorescence/PI, 24 h;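 note: plate controls were DMSO for no effect and rapamycin for full effect; nearly all actives have a fitted effect of over 50% in size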
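Readout is phospho-S6 Alexa 488 signal normalized to PI per well, reported as % active cells with thresholds set from rapamycin (7.5 nM) and DMSO controls. Cells: Tsc2-/-, p53-/- MEFs, 24 hrs compound at 37 C; PI cell number serves as viability.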
OvCa metastasis = inhibitors of ovarian cancer cell adhesion and invasion in omental model | SKOV3ip1-GFP adhesion/invasion on 3D omental model, fluorescence | Potency, µM (doses to about 45.8 µM), for inactives: at the top dose activity change, negative = inhibition, actives largely listed as inhibitors | actives 0.1% (n = 46,000);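 note: plate controls were DMSO wells for no effect and tomatine positive control wells for full effect; nearly all actives have a fitted effect of over 65% in size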
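Primary human omental fibroblast/mesothelial 3D culture pre-formed 48 h. SKOV3ip1-GFP cells added with compounds (0.36-46 umol/L), incubated 2 h RT/16 h 37 C, fixed; GFP cells quantified at 488/509 nm.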
p53null 32C tox = selectivity test: cytotoxicity in p53 null cells, permissive temperature. H1299-neo p53 null cells, ATP luminescence, 24 h, 32C. Potency, µM (titrated, usually from 46.1 µM), inactives show top-dose activity change, negative = cytotoxicity, usual class: cytotoxic. actives 0.62% (n = 55,000). AID 903;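 note: 0% = DMSO only and -100% = full killing by 100 µM tamoxifen; nearly all actives have a fitted effect of over 55% in size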
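H1299-neo, 600 cells/well; overnight 37C; cpd up to 46 uM, 24 h at 32C; ATPlite luminescence after 20 min RT; normalized to DMSO (0%) and tamoxifen 100 uM (100% kill); Hill-fit AC50.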
PMP22 txn = PMP22 gene transcription modulation | S16 Pmp22-F2sN Schwann cells (luciferase reporters placed in the Pmp22 gene), FLuc/NLuc coincidence luminescence, 24 h | actives 2% (n = 43,000) | Potency, µM (top dose mostly 57.5 µM), without a hit: at the highest dose activity change, negative = inhibition, actives largely listed as inhibitors | AID 1508649; active = clear falling dose curves in both reporters; inconclusive = both reporters move, but less clearly or upward; inactive = either reporter flat; the % is the NLuc reporter signal
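S16 Schwann cells carrying FLuc/NLuc coincidence reporter in the Pmp22 3' UTR treated with compound 24 h at 37C; FLuc then NLuc luminescence read sequentially by dual-luciferase reagents.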
* = called active by the depositor; i = inactive; ? = inconclusive; / = not tested or not shown. Unless noted, calls come from the whole dose curve; as a rule, active = well fitted curve in the direction sought with a large enough effect; inconclusive = small, poorly fitted or top-dose-only effect, or another doubt; inactive = no such curve, though single readings can be large; an effect the other way counts as inactive or inconclusive. Unless noted, % is set by controls: 0 for no effect and ±100 for the full control effect; potency is the fitted concentration of half-maximal effect.

SMILES	p53null 39C tox	S16 viability	mTORC1 inh	OvCa metastasis	p53null 32C tox	PMP22 txn
C[C@]12CC[C@H](O)CC1=CCC1C2CC[C@]2(C)C(n3cnc4ccccc43)=CCC12 (some centres undefined)	/	/	/	20.5%	/	/
CCN(C(=O)Cn1c(=O)n(Cc2ccc3c(c2)OCO3)c(=O)c2ccc(C(=O)NC3CCCCC3)cc21)c1cccc(C)c1	9.2%	0.8%	1.5%	-0.6%	12.1%	-1.6%
Cc1nn(C(C)C(=O)NC2CCC(C)CC2)c(=O)c2c1sc1ccccc12 (centres undefined)	20µM*	6.9%	2.07µM*	i	?	?
Cc1cc(N2CCCCC2)nc2ccc(NC(=O)/C=C/c3ccccc3Cl)cc12	3.0%	?	-15.5%	-21.8%	-2.2%	?
CCCCc1ccc(Nc2cc(C)nc(-n3nc(C)cc3C)n2)cc1	12.6µM*	?	1.7%	i	15.9%	15µM*
CCOc1ccc2oc(=O)cc(CN3CCN(c4ccccc4)CC3)c2c1	9.9%	-23.6%	4.8%	?	4.9%	?
C[C@H]1[C@@H](OC(=O)CCC(=O)O)O[C@@H]2O[C@@]3(C)CC[C@@H]4[C@H](C)CC[C@@H]1[C@@]24OO3	/	/	/	-15.2%	/	/
Cc1c(Cl)ccc2sc(NC(=O)c3ccc(S(=O)(=O)N4CCCc5ccccc54)cc3)nc12	-9.5%	11.8%	14.7µM*	6.6%	16.5%	-17.1%
CCC1=Nc2cc(C(=O)NC3CCCC3)ccc2Sc2ccc(Br)cc21	?	?	-25.8%	i	20.7%	10µM*
Cc1ccc2nc(/C(C#N)=C/c3ccc(-c4cccc(Cl)c4)o3)[nH]c2c1	?	0.5%	-5.9%	9.1%	-19.6%	?
CC(C)n1cnc2c(NCCCCCCNC(=O)OC(C)(C)C)nc(NCCO)nc21	/	/	/	-2.4%	/	/
COc1ccc(C2CC(=O)c3cc(-c4nc(-c5ccc(Cl)cc5)cs4)c(=O)[nH]c3C2)cc1 (centres undefined)	10.2%	5.2%	1.8%	10.2%	4.3%	?
CC1(C)CCC[C@@]2(C)[C@@H]1CC[C@@]1(C)OC(=O)C[C@H]21	/	/	/	-7.7%	/	/
Nc1nccc(Oc2ccc(NC(=O)c3c[nH]cc(-c4ccc(F)cc4)c3=O)cc2F)c1Cl	/	/	/	-14.3%	/	/
Cc1cc(-c2ccc(S(=O)(=O)Nc3cccc(C)c3C)s2)on1	?	?	?	i	-13.3%	10µM*
Cc1nnc(C(C)C)n1C1C[C@H]2CC[C@@H](C1)N2CC[C@H](NC(=O)C1CCC(F)(F)CC1)c1ccccc1 (some centres undefined)	/	/	/	6.9%	/	/
CCN(C(=O)C1CCN(S(=O)(=O)c2ccc3c(c2)CCCN3C(C)=O)CC1)c1cccc(C)c1	21.9%	-9.7%	-4.8%	-23.5%	-0.1%	?
Cc1ccc2sc(-c3ccc(N)cc3)nc2c1	1.58µM*	-2.2%	-11.4%	3.7%	2µM*	-25.9%
CCN(CCO)C(=O)CC(c1ccccc1)c1cc(Br)ccc1O (centres undefined)	-10.6%	/	/	/	-4.2%	/
CCc1cccc(NC(=O)c2oc3ccc4c(c3c2C)C(=O)CC(C)(C)O4)c1	5.01µM*	-5.0%	?	5.0%	5.01µM*	?
COc1ccc(-c2oc3c(CC=C(C)C)c(OC4O[C@H](CO)[C@@H](O)[C@H](O)[C@@H]4O)cc(O)c3c(=O)c2OC2O[C@@H](C)[C@H](O)[C@@H](O)[C@@H]2O)cc1 (some centres undefined)	/	/	/	-5.1%	/	/
NC(=O)C1CCN(C(=O)c2ccc(NC(=O)c3nsc4ccccc34)cc2)CC1	2.82µM*	?	-10.4%	-2.3%	2.51µM*	?
CC(=O)N1CCCc2cc(S(=O)(=O)N3CCCC(C(=O)N4CCN(c5ccccc5F)CC4)C3)ccc21 (centres undefined)	11.7%	10µM*	-15.0%	2.1%	-2.1%	?
CCOc1ccccc1NC(=O)c1sc2nc(C)cc(C)c2c1N	3.6%	-1.7%	2.8%	9.1%	-1.4%	?
CSc1ccc(/C=C/c2nc3ccccc3n2S(=O)(=O)c2ccc(Br)cc2)cc1	2.51µM*	?	-18.0%	i	3.16µM*	?
SMILES	p53null 39C tox	S16 viability	mTORC1 inh	OvCa metastasis	p53null 32C tox	PMP22 txn
CCc1ccc(C(=O)Nc2cc(CN3CCN(C)CC3)cc(C(F)(F)F)c2)cc1C#Cc1cnc2ccnn2c1	/	/	/	1.7%	/	/
Cc1oc2ccc(O)c(CN3CCCC(C)C3)c2c1C(=O)Nc1ccccc1 (centres undefined)	-14.6%	-3.5%	14.7µM*	2.7%	-2.6%	-19.0%
Cc1ccc(NC(=O)c2cc(-c3ccc(Br)s3)nc3ccccc23)cc1F	-20.9%	31.6µM*	-9.1%	-2.5%	-12.2%	?
CCc1ccccc1N1CC(c2nc3ccccc3n2CCC2CCCCC2)CC1=O (centres undefined)	15.8µM*	?	-0.9%	?	?	?
O=C(/C=C/Nc1ccc(F)cc1F)c1cccs1	/	/	/	/	10µM*	/
O=C(N/N=C/c1sc2ccccc2c1O)c1ccccc1	/	/	/	/	7.08µM*	/
Cc1ccc(S(=O)(=O)c2nc(-c3ccc(F)cc3)oc2N2CCN(c3ccccc3)CC2)cc1	4.8%	4.3%	-8.2%	-2.1%	2.1%	0.3%
CCCCN(C)CCCNC(=O)c1ccc2nc(N3CCCCC3)sc2c1	-16.1%	4.2%	-11.3%	17.1%	-1.7%	-1.7%
CCOC(=O)c1ccc(NC(=O)Cn2cc(C(=O)c3ccc(Cl)cc3)c(=O)c3ccc(C)nc32)cc1	-20.8%	?	2.7%	-7.4%	4.9%	12.1µM*
COc1cccc(C(=O)Nc2cccc(-c3cn4ccsc4n3)c2)c1OC	12.6µM*	-8.2%	0.4%	-15.9%	-28.8%	5.2%
Cc1ccc(S(=O)(=O)Cc2ccc(C(=O)N3CCN(c4cccc(Cl)c4)CC3)o2)cc1	?	-16.9%	?	-10.3%	1.3%	15µM*
CCC(=O)C1=C(c2ccc(F)cc2)N(C(=O)CC)n2cnnc2S1	-1.1%	?	11.7µM*	i	-2.1%	?
CCOc1ccccc1NC(=O)Cn1c(=O)n(CC(=O)NCc2ccccc2Cl)c(=O)c2sccc21	?	28.2µM*	-3.5%	i	-0.4%	?
O=S(=O)(Nc1cccc(Cl)c1)c1ccc2[nH]c3c(c2c1)CCCCCC3	?	?	-17.9%	-0.2%	10µM*	?
COc1ccc(C(=O)Nc2noc3ccccc23)cc1	6.31µM*	11.2%	3.4%	-1.7%	3.16µM*	10.4%
